Drawing on PubChem BioAssay, this text covers growth inhibition, inhibition and outcome for 18 molecules.

A number with no mark means an inactive call. For part of these data: Entries with a potency or affinity are not part of this list. Activity calls are given as the source filed them. Unless noted, the rule behind the calls is not given here.

Test [1] can be described thus: antimalarial activity against Dd2 strain (AID 2302;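 active = growth inhibition above 50% at the single 2 µM test dose, taken to imply half-maximal potency below 2 µM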;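 note: 0% = DMSO untreated growth and 100% = chloroquine plus artemisinin killed control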). Particulars: P. falciparum Dd2 in RBCs, LDH growth readout, 72 h; at 2 µM; hits give high values.
The nature of test [2]: HepG2 cytotoxicity, primary screen, cytotoxicity control for P. falciparum antimalarial project, cell-based, ATP luminescence (AID 2303;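 active = inhibition above 50%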;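 note: 0% = DMSO wells and 100% = digitonin-killed cells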). Particulars: HepG2 viability, 24-48 h, at 10 µM, hits give high values.
For test [3], the target named is L-lactate dehydrogenase (Plasmodium falciparum (isolate CDC / Honduras)) (UniProt Q27743). As to the kind of experiment: PfLDH activity inhibition – cell lysate, 3D7 strain, counter-screen for P. falciparum growth inhibition project (AID 2304).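 Note: 0% = vehicle and 100% = reference inhibitor.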 The note with it: P. falciparum 3D7 crude extract, LDH APAD/NBT absorbance; at 2 µM; hits give high values. Background: The purpose of a counterscreen is to sort out artefacts and off-target activity.

Test [4] in a line: inhibition of 3D7 malaria parasite growth – strain 3D7 (AID 2306).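 Note: 0% = DMSO wells and 100% = chloroquine plus artemisinin control wells.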 Particulars: P. falciparum 3D7 erythrocytic growth, LDH absorbance, 72 h; at 2 µM; hits give high values.
Test [5] concerns the target Calcium-dependent protein kinase 1 (Plasmodium falciparum (isolate 3D7)) (UniProt P62344). As to the kind of experiment: PfCDPK1 kinase inhibitors, biochemical, TCAMS library (AID 1159585; cut-off not given, nearly all actives have IC50 up to about 0.98 µM;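 note: inhibitors leave more ATP so luminescence rises with inhibition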). Particulars: recombinant PfCDPK1, Kinase-Glo ATP depletion luminescence. For orientation: Kinase-Glo reads ATP consumption through a luciferase reaction.
Test [6] has as its target Plasmodium falciparum protein kinase 6 (PK6, PF3D7_1337100) (UniProt Q8IDW1). Put plainly: PfPK6 kinase inhibitors, biochemical, TCAMS library (AID 1159586). The note with it: recombinant PfPK6, Kinase-Glo ATP depletion luminescence.
In test [7] the target is Protein kinase 7 (PK7), Plasmodium falciparum 3D7 (PF3D7_0213400) (UniProt Q7YTF7). As to the kind of experiment: inhibition of Plasmodium PK7 catalytic activity – biochemical, TCAMS antimalarial set, Kinase-Glo luminescence (AID 1159587). The note with it: recombinant PfPK7, Kinase-Glo ATP depletion luminescence.
In test [8] the target is Calcium-dependent protein kinase 4 (Plasmodium falciparum (isolate 3D7)) (UniProt Q8IBS5). As to the kind of experiment: PfCDPK4 kinase inhibitors, biochemical, TCAMS library (AID 1159588; cut-off not given, nearly all actives have IC50 up to about 0.91 µM). The note with it: recombinant PfCDPK4, Kinase-Glo ATP depletion luminescence.
Calcium-dependent protein kinase 4 (Plasmodium falciparum (isolate 3D7)), sequence (Q8IBS5 whole entry, looked up): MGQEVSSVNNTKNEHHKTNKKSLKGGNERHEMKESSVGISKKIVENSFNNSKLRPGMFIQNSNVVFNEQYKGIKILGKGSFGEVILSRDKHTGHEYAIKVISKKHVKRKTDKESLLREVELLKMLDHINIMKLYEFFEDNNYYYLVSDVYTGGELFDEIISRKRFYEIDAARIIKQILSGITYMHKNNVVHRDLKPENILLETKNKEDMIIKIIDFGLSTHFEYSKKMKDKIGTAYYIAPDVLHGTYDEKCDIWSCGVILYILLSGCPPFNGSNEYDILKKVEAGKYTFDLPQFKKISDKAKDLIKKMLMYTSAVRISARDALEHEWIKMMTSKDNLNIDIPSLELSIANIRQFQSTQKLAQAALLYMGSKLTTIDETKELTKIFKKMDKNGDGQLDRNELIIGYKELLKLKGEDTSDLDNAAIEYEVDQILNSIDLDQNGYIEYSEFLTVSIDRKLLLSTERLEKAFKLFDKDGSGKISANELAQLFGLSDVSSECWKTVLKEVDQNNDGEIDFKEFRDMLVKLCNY

Plasmodium falciparum protein kinase 6 (PK6, PF3D7_1337100), sequence (Q8IDW1 1-305): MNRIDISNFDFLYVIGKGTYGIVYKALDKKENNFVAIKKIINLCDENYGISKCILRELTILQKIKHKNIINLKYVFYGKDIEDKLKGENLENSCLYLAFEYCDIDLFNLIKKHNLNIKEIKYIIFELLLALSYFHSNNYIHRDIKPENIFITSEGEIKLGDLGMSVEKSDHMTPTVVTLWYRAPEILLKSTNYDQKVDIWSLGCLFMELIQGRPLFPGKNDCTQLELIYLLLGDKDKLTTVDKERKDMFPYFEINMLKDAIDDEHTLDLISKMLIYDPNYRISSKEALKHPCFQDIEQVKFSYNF
Protein kinase 7 (PK7), Plasmodium falciparum 3D7 (PF3D7_0213400), sequence (Q7YTF7 1-343): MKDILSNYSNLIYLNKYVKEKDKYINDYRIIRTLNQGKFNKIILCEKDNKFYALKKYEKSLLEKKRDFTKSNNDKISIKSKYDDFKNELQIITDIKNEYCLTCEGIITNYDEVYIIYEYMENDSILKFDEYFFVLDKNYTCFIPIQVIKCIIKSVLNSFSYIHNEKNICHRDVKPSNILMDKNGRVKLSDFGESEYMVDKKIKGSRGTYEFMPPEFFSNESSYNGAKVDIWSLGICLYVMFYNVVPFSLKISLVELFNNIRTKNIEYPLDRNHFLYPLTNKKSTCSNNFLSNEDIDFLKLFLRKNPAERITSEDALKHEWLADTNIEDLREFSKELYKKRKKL
L-lactate dehydrogenase (Plasmodium falciparum (isolate CDC / Honduras)), sequence (Q27743 whole entry, looked up): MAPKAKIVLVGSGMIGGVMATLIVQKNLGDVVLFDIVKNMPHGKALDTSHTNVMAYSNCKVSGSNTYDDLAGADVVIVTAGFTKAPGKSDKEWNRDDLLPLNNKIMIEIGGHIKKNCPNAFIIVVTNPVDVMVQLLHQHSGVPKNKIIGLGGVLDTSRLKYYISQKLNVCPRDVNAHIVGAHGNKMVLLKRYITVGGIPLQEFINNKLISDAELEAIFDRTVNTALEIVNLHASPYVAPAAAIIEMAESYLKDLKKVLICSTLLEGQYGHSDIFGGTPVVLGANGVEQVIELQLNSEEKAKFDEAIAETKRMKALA
Calcium-dependent protein kinase 1 (Plasmodium falciparum (isolate 3D7)), sequence (P62344 whole entry, looked up): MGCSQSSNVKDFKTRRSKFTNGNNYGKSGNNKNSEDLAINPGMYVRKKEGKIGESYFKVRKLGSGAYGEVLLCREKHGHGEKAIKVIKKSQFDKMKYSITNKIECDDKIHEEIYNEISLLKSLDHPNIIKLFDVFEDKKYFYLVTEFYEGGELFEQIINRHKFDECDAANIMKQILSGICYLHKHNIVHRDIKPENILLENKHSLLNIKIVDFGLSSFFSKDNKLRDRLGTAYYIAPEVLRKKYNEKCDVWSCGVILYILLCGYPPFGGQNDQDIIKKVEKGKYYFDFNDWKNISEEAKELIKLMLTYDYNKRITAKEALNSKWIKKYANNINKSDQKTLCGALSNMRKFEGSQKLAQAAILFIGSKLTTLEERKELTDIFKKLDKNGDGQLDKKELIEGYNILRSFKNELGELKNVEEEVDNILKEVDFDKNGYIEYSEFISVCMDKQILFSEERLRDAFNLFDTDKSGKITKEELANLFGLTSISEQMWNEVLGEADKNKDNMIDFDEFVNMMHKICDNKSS

For the molecule `C=C(C)C1CC=C(CN2CCCC(n3ccc4cc(NC(=O)c5ccco5)ccc43)CC2)CC1` (centres undefined), the figures for the growth inhibition in test [1] and in test [4] were 95% (active) and 90% (active), respectively. Further, the inhibition (usually the drop in the measured response relative to a control, in per cent) in test [2] was 13%; in test [3], 1%. In addition, the outcome in test [5], in test [6], in test [7] and in test [8] was inactive.

Regarding `Cc1cc(C2CCN(CCCCNC(=O)c3ccc(-c4ccc(C(F)(F)F)cc4)cc3)CC2)c(C)cc1OCCOC1CCCCO1` (centres undefined), the figures for the growth inhibition in test [1] and in test [4] were 5% and 95% (active), respectively. The inhibition was 30% in test [2] and -7% in test [3]. Moreover, the outcome in test [5], in test [6], in test [7] and in test [8] was inactive.

As for `COc1ccc2nccc([C@@H](O)CN3CCC(NCc4cc5ccccc5[nH]4)CC3)c2n1`, the growth inhibition in test [1] is 55% (active); in test [4], 101% (active). Moreover, the inhibition was 17% in test [2] and 3% in test [3]. The result in test [5], in test [6], in test [7] and in test [8] was inactive.

`CCc1cn2c3c(cc(C(=O)N[C@@H](Cc4cccc(Cl)c4)[C@H](O)CNC4CCCCC4)cc13)N(C)S(=O)(=O)CC2`: the growth inhibition in test [1] is 98% (active); in test [4], 97% (active). Further, the results for the inhibition in test [2] and in test [3] were 12% and 2%, respectively. The outcome in test [5], in test [6], in test [7] and in test [8] was inactive.

On to `O=C(N[C@H]1CCN(Cc2ccc(OC3CCN(Cc4ccccc4)CC3)c(Br)c2)C1)c1ccc(Cl)c(Cl)c1`, for which the growth inhibition in test [1] was 30%; in test [4], 100% (active). Besides, the inhibition is 55% (active) in test [2] and -1% in test [3]. For the same molecule, the outcome in test [5], in test [6], in test [7] and in test [8] was inactive.

In the case of `O=C(N[C@@H](Cc1ccccc1)C(=O)NC1CCCCC1)c1ccc(O)c(-c2cccc(C(F)(F)F)c2)c1`, the growth inhibition in test [1] was 36%; in test [4], 96% (active). The inhibition in test [2] was 11%; in test [3] it was -2%. The outcome in test [5], in test [6], in test [7] and in test [8] was inactive.

As for `Cc1cccc2[nH]c(-c3ccc(-c4cccc(NC(=O)C(C)CN(C)C)c4)s3)nc12` (centres undefined), the figures for the growth inhibition in test [1] and in test [4] were 69% (active) and 92% (active), respectively. The inhibition was 12% in test [2] and 0% in test [3]. Moreover, the outcome in test [5], in test [6], in test [7] and in test [8] was inactive.

Consider `O=C(Nc1cccc(-c2ccc(-c3nc4ccccc4[nH]3)cc2)c1)c1cnn2cccnc12`, for which the growth inhibition in test [1] is 1%; in test [4] it was 87% (active). Besides, the inhibition was 9% in test [2] and -3% in test [3]. Also, the outcome in test [5], in test [6], in test [7] and in test [8] was inactive.

For `CCCCCCP(=O)(COc1ccc(CCN(CC(O)COc2cccc3[nH]c(C(N)=O)cc23)CC(O)COc2cccc3[nH]c(C(N)=O)cc23)cc1)OCCCC` (centres undefined), the values for the growth inhibition in test [1] and in test [4] were 97% (active) and 99% (active), respectively. The inhibition in test [2] was -10%; in test [3], 3%. For the same molecule, the result in test [5], in test [6], in test [7] and in test [8] was inactive.

For `Cc1ccc(OC2CCN(CCCCC3(C)C(=O)Nc4ccccc43)CC2)cc1` (centres undefined), the growth inhibition in test [1] is 2%; in test [4], 100% (active). Moreover, the inhibition in test [2] is 63% (active); in test [3], -3%. Besides, the outcome in test [5], in test [6], in test [7] and in test [8] was inactive.

In the case of `Cc1nnc2c(NC(=O)NC3CCCC3)cc3ccc(-c4cccc(CN5CCN(C)CC5)c4)cc3n12`, the growth inhibition in test [1] is 68% (active); in test [4], 91% (active). Also, the inhibition is 54% (active) in test [2] and 2% in test [3]. In addition, the result in test [5], in test [6], in test [7] and in test [8] was inactive.

For the molecule `CCOc1ccc(Nc2cc(C)nc(Nc3ccc(OCC)cc3)n2)cc1`, the growth inhibition in test [1] was 49%; in test [4], 101% (active). The inhibition in test [2] is 3%; in test [3] it was 8%. The outcome in test [5], in test [6], in test [7] and in test [8] was inactive.

On to `CCCNc1ccc2nccc(CCN3CCC(NCc4ccc5c(c4)NC(=O)CS5)CC3)c2n1`, for which the growth inhibition was 17% in test [1] and 94% (active) in test [4]. Moreover, the inhibition was -2% in test [2] and -5% in test [3]. The outcome in test [5], in test [6], in test [7] and in test [8] was inactive.

On to `CN1CCc2ccc(NC(=O)Nc3ccc(-c4ccccc4)cc3)cc2C1`, for which the values for the growth inhibition in test [1] and in test [4] were 45% and 90% (active), respectively. Further, the values for the inhibition in test [2] and in test [3] were 24% and 3%, respectively. The result in test [5], in test [6], in test [7] and in test [8] was inactive.

Take `CN1CCC(Oc2ccc(CN3CC[C@H](NC(=O)c4ccc(Cl)c(F)c4)C3)c3ccccc23)C1` (some centres undefined): the growth inhibition is 65% (active) in test [1] and 101% (active) in test [4]. Besides, the inhibition in test [2] was 51% (active); in test [3], 3%. Further, the result in test [5], in test [6], in test [7] and in test [8] was inactive.

Consider `Cc1cc(C(=O)Nc2ccc(-c3ccccc3)cc2)no1`, for which the values for the growth inhibition in test [1] and in test [4] were 94% (active) and 90% (active), respectively. For the same molecule, the inhibition in test [2] is 6%; in test [3], -3%. For the same molecule, the result in test [5], in test [6], in test [7] and in test [8] was inactive.

Take `COc1ccc(C2CC(c3cccs3)=NN2C(=O)CNc2ccccc2F)cc1OC` (centres undefined): the values for the growth inhibition in test [1] and in test [4] were 45% and 87% (active), respectively. In addition, the inhibition in test [2] is 11%; in test [3] it was 2%. The outcome in test [5], in test [6], in test [7] and in test [8] was inactive.

In the case of `Nc1nc(N)c2cc(N(Cc3ccccc3)Cc3ccccc3)ccc2n1`, the growth inhibition in test [1] was 88% (active); in test [4], 99% (active). In addition, the inhibition in test [2] was 69% (active); in test [3], 3%. Moreover, the outcome in test [5], in test [6], in test [7] and in test [8] was inactive.
